Reference: PubChem BioAssay (NCI)
About 83,000 compounds went through this panel and 20% of them were active in at least one assay; those are over-represented in the sample as a whole.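 Note: values are percent growth. 100 is the growth of untreated cells, values between 100 and 0 indicate rising inhibition; between -100 and 0 indicates cell death.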 A number with no mark means an inactive call. Activity calls are given as the source filed them. Rule for the calls: active = growth percent below 10; inactive = the rest.

Each compound was assayed on HL-60(TB) leukemia (assay: NCI-60 one-dose screen, 48 h (100 = growth as untreated, 0 = no growth, -100 = all killed)). Settings: 10 µM unless noted.

Row | Compound | growth
1 | COc1cccc(C2C(C#N)=C(N)Oc3cc(OCCCCCC[P+](c4ccccc4)(c4ccccc4)c4ccccc4)ccc32)c1 (stereo not given) | -39.6% (active)
2 | CCOc1cc2c(cc1OCC)C(c1cc(C)c(O)c(C)c1)NCC2 (stereo not given) | 81.7%
3 | O=C(Nc1ccc([N+](=O)[O-])cc1)C(=O)Nc1ccc([N+](=O)[O-])cc1 | 118%
4 | COc1c2ccoc2c(/C=C/C=O)c2oc(-c3ccccc3)cc(=O)c12 | 7.67% (active)
5 | NC[C@@H]1CCN(c2cc3c(cc2F)c(=O)n(N)c(=O)n3Cc2ccc(-c3ccccc3)cc2)C1 | 90.4%
6 | COc1cc2nc(NC3CCC3)nc(NC3CCN(C(C)C)CC3)c2cc1OC | 4.58% (active)
7 | CN(C)CCCN1c2ccccc2Sc2ccc(C(F)(F)F)cc21 | 0.95% (active)
8 | CC1=CC(=O)CC(C)(C)[C@@]1(O)/C=C/[C@@H](C)O | 110%
9 | CC(=O)Nc1ccc(C(=O)COc2ccc(/C=C3\CCc4ccccc4C3=O)cc2)cc1 | 102%
10 | COc1ccc(CN2CCCC(C(=O)c3ccc(C(F)(F)F)cc3)C2)c(O)c1 (stereo not given) | 17%
11 | C=CC(=O)N1CC2(CC(n3nc(-c4ccc(Oc5ccccc5)cc4)c4c(N)ncnc43)C2)C1 | 62.3%
12 | Cc1cc(N/N=C/c2nc(-c3ccc(Br)cc3)oc2C)c2cc(Br)ccc2n1 | 18.9%
13 | COC(=O)Nc1ccc2ccc3c(NC(=O)OC)ccc4ccc1c2c43 (tested in a mixture with another compound) | 33.8%
14 | COC(=O)C(N)CC(C)C (stereo not given) | 94.6%
15 | CC(C)C[C@H](NC(=O)Cn1ccc2ccccc2c1=O)B(O)O | 27.9%
16 | CN1CCN(Cc2ccc(NC(=O)c3nc4ccc5[nH]ncc5c4c4c3CCCC4)cc2C(F)(F)F)CC1 | -57.4% (active)
17 | CC(=O)c1cc2c(N)c(C(=O)Nc3cccc4ccncc34)sc2nc1C | 86.2%
18 | CC(=O)Nc1ccc(S(=O)(=O)c2ccnc3cc(Cl)ccc23)cc1 | 87%
19 | COc1cccc(-c2nc3sccn3c2-c2ccnc(NCCNS(=O)(=O)c3ccccc3)n2)c1 | 69.9%
20 | CCn1cc(C(=O)NN=C2CCCC2)c(=O)c2ccc(C)nc21 | 98.8%

Row | Compound | growth
21 | CCc1nc(N)nc(N)c1-c1ccc(Cl)cc1 | 51.3%
22 | CN(CCCCCl)P(=O)(OCc1ccc([N+](=O)[O-])o1)C(F)(F)C[C@H](NC(=O)CNC(=O)c1ccc(N=[N+]=[N-])cc1)C(=O)NCCc1ccc(O)cc1 (stereo not given in full) | 62.6%
23 | CCN(CC)CCCOc1ccc2ncnc(Nc3ccc(Oc4cccc(C(F)(F)F)c4)c(Cl)c3)c2c1 | -45.2% (active)
24 | COc1ncc(-c2ccc3ncnc(Nc4cccc(Cl)c4)c3c2)cc1NS(=O)(=O)CCN1CCOCC1 | 23.9%
25 | Cc1cc(NCCCNc2ccnc3cc(Cl)ccc23)nc(Nc2ccc(C(=O)N3CCCCC3)cc2)n1 | -63.2% (active)
26 | CN(C)c1ccc(Nc2c3ccccc3nc3ccccc23)cc1 | -2.21% (active)
27 | CN(C)CCC(=O)c1c[nH]c2ccccc12 | 96.5%
28 | COc1cc(OC)cc(C(=O)Nc2cc(-c3cccnc3)nc(NCCCN3CCOCC3)n2)c1 | 86.5%
29 | CC1(C)CC(=O)C2=C(C1)N(c1ccc(OC(F)(F)F)cc1)C(N)=C(C#N)C2c1ccc(Br)cc1F (stereo not given) | 78.5%
30 | Cn1ccnc1C(=O)/C=C/c1ccc(C(=O)Nc2ccc(F)cc2)cc1 | -6.9% (active)
31 | CCOC(=O)c1c2c(n3ccc(NC(=O)OC(C)(C)C)cc13)C(=O)c1ncccc1C2=O | -34.2% (active)
32 | CCN(CC)/C([O-])=c1\cccc\c1=C1\N=C(c2ccccc2)N=C1[n+]1ccc(-c2ccccc2)cc1 | 92.2%
33 | CC(C)(C)c1cc(-n2c(-c3ccc(Cl)cc3)nc3cc(C(=O)Nc4ccc(Cl)cc4)ccc32)n[nH]1 | 51.3%
34 | O=C(O)CCCN1C(=O)/C(=C/c2cn(-c3ccccc3)nc2-c2ccc([N+](=O)[O-])cc2)SC1=S | 83.4%
35 | CCOC(C=O)OCC | 104%
36 | CCc1ccc(C2=C(O)C(=O)C(c3ccc(CC)cc3)=C(O)C2=O)cc1 | -57.6% (active)
37 | O=C(Nc1nc2c(C(F)(F)F)cccc2s1)c1cc(Cl)ccc1O | -38.8% (active)
38 | O=C(Nc1ncc(Cc2ccccc2)s1)c1sc2ccccc2c1Cl | -9.41% (active)
39 | CCCCCn1sc(=O)n(Cc2ccc(CNC(=O)OCc3ccc4c(Cl)cc(Cl)c(O)c4n3)cc2)c1=O | 63.5%
40 | CCCn1c(N)c(C(N)=O)sc1=S | 94.9%
